Growth data for nine compounds are collected here from PubChem BioAssay (NCI).

About 83,000 compounds went through this panel and 20% of them were active in at least one assay; those are over-represented in the sample as a whole.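 For each line, cells grew in 96-well plates with the test compound present at a single concentration for 48 hours.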 A number with no mark means an inactive call. Calls of active or inactive are those of the source. Rule for the calls: active = growth percent below 10; inactive = the rest.

The subject of this experiment is MDA-MB-468 breast. The experiment can be described thus: NCI-60 one-dose screen, 48 h (100 = growth as untreated, 0 = no growth, -100 = all killed). The note with it: 10 µM unless noted.
As to `O=C1NN(c2ccccc2)C(c2cccnc2)=N/C1=C\c1cccnc1`, the growth is 90%.

Turning to `Cc1ccc2c(n1)C(=O)C(Cl)=C(Nc1ccc(C(F)(F)F)cc1)C2=O`, the growth was -48.5% (active).

For `O=C(/C=C/c1ccccc1)n1c(-c2ccc(Cl)cc2)nc2ccccc21`, the growth is -6.61% (active).

As for `CC(=O)N[C@H](C(=O)N[C@@H](CCCNC(=N)N)C(=O)N[C@@H](CCCCN)C(=O)N[C@@H](CCCNC(=N)N)C(=O)N[C@]1(C)CCC/C=C\CCC[C@@](C)(C(=O)N[C@@H](CC(C)C)C(=O)N[C@@H](CC(C)C)C(=O)N[C@@H](CCC(N)=O)C(=O)N[C@@H](CCC(=O)O)C(=O)N[C@@H](CCCNC(=N)N)C(=O)N[C@@H](CCC(=O)O)C(=O)N[C@@H](CC(C)C)C(=O)N[C@H](C(=O)N[C@@H](CCC(=O)O)C(N)=O)C(C)C)NC(=O)[C@H](CCCNC(=N)N)NC(=O)[C@H](CC(C)C)NC1=O)C(C)C`, the growth was 109%.

In the case of `Cc1ccc(-c2c3c(N)nc(-c4cccnc4)nc3nc3c2c(C)nn3-c2ccccc2)cc1`, the growth is 74.6%.

With `CS(=O)(=O)c1ccc(-c2nc3ccccc3n2CC(=O)N/N=C/c2ccccc2)cc1`, the growth was 112%.

`CCOC(=O)c1c(C)c2c(n1Cc1ccccc1)CSc1cc(C#N)c(=O)[nH]c1-2`: the growth was 80.3% [100 µM].

Turning to `O=C1OCC2=C1C(c1ccc(Cl)c(Cl)c1)c1cc3c(cc1N2CCO)CCC3` (centres undefined), the growth was 22.9%.

On to `Cc1cccc2c(=O)c3c(sc12)c(N1CCNCC1)nc1ccccc13`, for which the growth was 65.4%.
